Assay results from the OligoGym collection.
Note: reference of the scale not given here.

These sequences were tested against ZNF512B (assay: pooled miR-30 sensor sort-seq; sequence = guide strand). Details: shRNA.
With TTTGGACTTGAACTGCTTCCGG the sensor-assay potency score (higher = more potent) was 0.34. For TTCGGAACCAGTTCTCTGCGTG, the sensor-assay potency score (higher = more potent) was -0.0926. Sequence TGAGTTTGGACACTTCACCCTC has a sensor-assay potency score (higher = more potent) of -0.0834. For TTCGTAACTGTCACAAGCTTTG, the sensor-assay potency score (higher = more potent) was -1.03. Work on TTGGACTTGAACTGCTTCCGGC yielded a sensor-assay potency score (higher = more potent) of -0.182. TTTTTCTTCCCTTCTGTCTTGT gave a sensor-assay potency score (higher = more potent) of 0.00205. For TAGTGTGGTAGTTGAGGCCGGC, the sensor-assay potency score (higher = more potent) was -0.21. For TTGAAGGGCATCAAGCTTCTGC, the sensor-assay potency score (higher = more potent) was 0.255. TACTTGAGCCCGTAGATGCTGG gave a sensor-assay potency score (higher = more potent) of -0.743. With TTGCTGACCACAATGGGCCTGC the sensor-assay potency score (higher = more potent) was 0.0376. Work on TTTCGTAACTGTCACAAGCTTT yielded a sensor-assay potency score (higher = more potent) of -0.797.

The sequences below were run against ZNF517 in the same assay as above. Details: shRNA.
In the case of TTCTGGTGCTGCAGCAGCCGGG, the sensor-assay potency score (higher = more potent) is reported as -1.68. For TTGTGAAGTACACAGCCACATC, the sensor-assay potency score (higher = more potent) was -1.38. Work on TCTTCCTGCAGAACCCTTGGGG yielded a sensor-assay potency score (higher = more potent) of -0.177. Work on TGCTCGTTGAGGGTGAACCTGC yielded a sensor-assay potency score (higher = more potent) of -1.07. In the case of TTGAGGGTGAACCTGCGGCAGA, the sensor-assay potency score (higher = more potent) is reported as -1.5. Work on TTTGGCAACAAGAAAGCCTAGT yielded a sensor-assay potency score (higher = more potent) of 0.561. Work on TCGTTGAGGGTGAACCTGCGGC yielded a sensor-assay potency score (higher = more potent) of -0.629. For TCGTTCAGCGTGTAGCTCCTGC, the sensor-assay potency score (higher = more potent) was -0.267. Work on TCCTTGTGAAGTACACAGCCAC yielded a sensor-assay potency score (higher = more potent) of -1.39. For TTCTCTGCAGAGGAGACTCCAT, the sensor-assay potency score (higher = more potent) was -1.52. Sequence TTCAGCGTGTAGCTCCTGCGGA has a sensor-assay potency score (higher = more potent) of -0.596. For TTGTATCTGAACGCCTTGCCGC, the sensor-assay potency score (higher = more potent) was -1.19.
